Reference: PubChem BioAssay AID1159580 (chemical genetic matrix, 2015)
Where “and” joins values, the source holds several entries; their conditions need not be identical. Identical values can stand only once. The whole screen tested about 5,500 compounds, of which about 2,000 (36%) were called active. Inconclusive results (about 18%) are left out. Cut-off read from the data, not from the text of the source: active = normalized growth mostly below about 0.91 (no sharp cut-off); inconclusive = no clear call, values can overlap the other calls; inactive = mostly above about 0.92. This is one part of the list.

Test: chemical genetic growth profiling, strain panel (AID 1159580);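 note: tested at 20 µM; growth read once vehicle control cultures reached saturation at 30 °C; 1 = growth at the plate median or of vehicle wells; lower values mean less growth of the strain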
Settings: S. cerevisiae deletion strains, growth OD

Measured: normalized growth

CC1(C)C(=O)[C@@H]2C[C@@]3(O)C4=CC(=O)O[C@@H](c5ccoc5)[C@]4(C)CCC3[C@@](C)(C2=O)[C@H]1CC(=O)O (stereo partly specified)
inactive: locus YAL021C, strain ccr4, hits give low values 0.988 | locus YAL026C, strain drs2, hits give low values 1.02 | locus YAL030W, strain snc1, hits give low values 0.997 | locus YBL061C, strain skt5, hits give low values 1.01 | locus YBR009C, strain hhf1, hits give low values 1 | locus YBR021W, strain FUR4, hits give low values 1 | locus YBR023C, strain chs3, hits give low values 1.01 | locus YBR171W, strain sec66, hits give low values 1.01 | locus YBR229C, strain ROT2, hits give low values 1.01 | locus YBR231C, strain swc5, hits give low values 1.01 | locus YBR279W, strain paf1, hits give low values 1.01 | locus YCL011C, strain gbp2, hits give low values 1.02 | locus YCL016C, strain dcc1, hits give low values 1.01 | locus YCL029C, strain bik1, hits give low values 0.995 | locus YCL061C, strain MRC1, hits give low values 1 | locus YCL069W, strain vba3, hits give low values 1.01 | locus YCR088W, strain abp1, hits give low values 1 | locus YDL005C, strain med2, hits give low values 0.996 | locus YDL035C, strain GPR1, hits give low values 1.03 | locus YDL040C, strain nat1, hits give low values 0.991 | locus YDL074C, strain BRE1, hits give low values 1.02 | locus YDL101C, strain DUN1, hits give low values 1.01 | locus YDL185W, strain tfp1, hits give low values 0.995 | locus YDL192W, strain arf1, hits give low values 1 | locus YDR001C, strain nth1, hits give low values 1.01 | locus YDR069C, strain doa4, hits give low values 1.02 | locus YDR101C, strain arx1, hits give low values 0.993 | locus YDR137W, strain rgp1, hits give low values 1.04 | locus YDR150W, strain NUM1, hits give low values 1.01 | locus YDR159W, strain sac3, hits give low values 1.01 | locus YDR162C, strain NBP2, hits give low values 1.03 | locus YDR195W, strain ref2 0.972 | locus YDR297W, strain sur2, hits give low values 1.01 | locus YDR318W, strain mcm21, hits give low values 0.996 | locus YDR334W, strain swr1, hits give low values 1.01 | locus YDR335W, strain msn5, hits give low values 1.01 | locus YDR388W, hits give low values 0.967 | locus YDR392W, strain spt3, hits give low values 1.01 | locus YDR502C, strain sam2, hits give low values 0.991 | locus YEL003W, strain gim4, hits give low values 1.03 | locus YEL037C, strain rad23, hits give low values 1.01 | locus YEL061C, strain CIN8 (second series), hits give low values 1.02 | locus YEL061C, strain CIN8, hits give low values 1 | locus YER015W, strain faa2, hits give low values 1 | locus YER016W, strain bim1, hits give low values 1 | locus YER110C, hits give low values 0.984 | locus YER111C, strain swi4, hits give low values 1.01 | locus YER155C, strain BEM2 (second series), hits give low values 1.02 | locus YER155C, strain BEM2, hits give low values 1 | locus YER167W, strain BCK2, hits give low values 1 | locus YFR010W, strain ubp6, hits give low values 1.01 | locus YGL078C, strain dbp3, hits give low values 0.996 | locus YGL086W, strain mad1, hits give low values 1.01 | locus YGL167C, strain pmr1, hits give low values 1 | locus YGL173C, strain kem1, hits give low values 1.01 | locus YGL227W, strain vid30, hits give low values 0.998 | locus YGL240W, strain doc1, hits give low values 1.01 | locus YGL248W, strain PDE1, hits give low values 1 | locus YGL253W, strain hxk2, hits give low values 1.01 | locus YGR135W, strain pre9, hits give low values 0.997 | locus YGR252W, strain gcn5, hits give low values 1 | locus YHR013C, strain ard1, hits give low values 1.02 | locus YHR027C, strain rpn1, hits give low values 0.993 | locus YHR030C, strain SLT2, hits give low values 0.98 | locus YHR079C, strain IRE1 (second series), hits give low values 0.996 | locus YHR079C, strain IRE1, hits give low values 0.956 | locus YHR094C, strain hxt1, hits give low values 0.981 | locus YHR129C, strain ARP1, hits give low values 1 | locus YHR142W, strain chs7, hits give low values 1.02 | locus YHR200W, strain rpn10, hits give low values 0.988 | locus YIL066C, strain RNR3, hits give low values 1 | locus YIL073C, strain SPO22, hits give low values 1.05 | locus YIL125W, strain kgd1, hits give low values 0.994 | locus YIR030C, strain dcg1, hits give low values 0.993 | locus YJL092W, strain hpr5, hits give low values 1.01 | locus YJL095W, strain BCK1 (second series), hits give low values 1 | locus YJL095W, strain BCK1, hits give low values 1.02 and 0.973 | locus YJL115W, strain asf1, hits give low values 1.02 | locus YJL129C, strain trk1, hits give low values 0.998 | locus YJL134W, strain LCB3, hits give low values 1 | locus YJL154C, strain vps35, hits give low values 1 | locus YJL164C, strain tpk1, hits give low values 1.01 | locus YJL166W, strain qcr8, hits give low values 1.02 | locus YJL168C, strain set2, hits give low values 0.994 | locus YJL187C, strain SWE1 (second series), hits give low values 1.01 | locus YJL187C, strain SWE1, hits give low values 1.03
